An excerpt weighted towards active compounds, which were near 3.3% of everything screened.
PERK inhibitor = block of dimerizer-induced PERK translation repression, primary screen, PERK inhibitor project, CHO PERK-DD cells, SEAP luminescence, HTS; Eukaryotic translation initiation factor 2-alpha kinase 3 (Homo sapiens), Q9NZJ5; CHO PERK-DD fusion, SEAP luminescence translation reporter; inhibition, % at 5.6 µM; actives 0.17% (n = 220,000);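 active = inhibition above the mean inhibition of all tested compounds plus 3 SD, set separately per screening campaign, cut at about 2.9% in these data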;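 note: PERK kinase domain activated by AP20187 dimerizer at 100 nM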
ROMK primary = ROMK potassium channel modulators, primary screen, cell-based, thallium flux, MLSMR library; ATP-sensitive inward rectifier potassium channel 1 (Homo sapiens), P48048; Tet-inducible ROMK, thallium flux fluorescence; actives lie on both sides; B-score at 10 µM; actives 2% (n = 130,000); AID 1918, 2009;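 active = signal ratio slope over the read window, or its plate-corrected B-score, at least 3 SD from the plate mean, either direction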;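 note: B-score of the F/F0 ratio slope over 7 to 12 s after thallium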
Target sequence (P48048 whole entry, looked up): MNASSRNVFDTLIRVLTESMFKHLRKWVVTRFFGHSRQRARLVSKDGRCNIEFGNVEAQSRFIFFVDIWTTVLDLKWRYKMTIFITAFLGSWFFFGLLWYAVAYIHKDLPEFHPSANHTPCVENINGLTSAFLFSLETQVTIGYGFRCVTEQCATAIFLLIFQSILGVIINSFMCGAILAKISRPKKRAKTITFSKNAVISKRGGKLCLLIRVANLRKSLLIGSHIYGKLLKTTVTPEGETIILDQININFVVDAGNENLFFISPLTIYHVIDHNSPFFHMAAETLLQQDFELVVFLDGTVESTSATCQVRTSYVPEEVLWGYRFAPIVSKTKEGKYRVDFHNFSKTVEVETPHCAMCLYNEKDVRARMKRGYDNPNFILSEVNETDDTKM
WT yeast gro inh = growth inhibition of WT strain, primary screen, mitochondrial fusion inhibitor project, WT and mutant strains, chemical genetic; AID 1362, 2008; actives 2.1% (n = 190,000); mitochondrial fusion phenotypic screen; inhibition, % at 10 µM; in the data active = inhibition above about 58%; tested in S. cerevisiae
Arbovirus anti = antivirals against arbovirus infection, primary screen, cell-based, full library, 10K replicate subset | actives 0.37% (n = 200,000) | arbovirus infection cell-based antiviral screen | AID 1251, 2008 | inhibition, % at 10 µM; in the data active = inhibition above about 30%
A number is an active result; 0 = inactive; - = no result given.

SMILES | PERK inhibitor | ROMK primary | WT yeast gro inh | Arbovirus anti
COCCN1C(=O)/C(=C/c2ccc(Oc3ccc([N+](=O)[O-])cn3)c(OC)c2)SC1=Nc1ccccc1 | 0 | 0 | 0 | 32.2
CCc1nc(CN2CCN(c3cc(C(F)(F)F)ccn3)CC2)c(C)[nH]1 | 0 | 0 | - | -
Cc1cccc(NC(=O)CN2C(=O)S/C(=C\c3ccc(O)c([N+](=O)[O-])c3)C2=O)c1 | 0 | 0 | 0 | 0
COc1ccc(/C=N/NC(=O)CCc2n[nH]c(=O)[nH]c2=O)cc1OC | 0 | - | 0 | 0
COc1cc2c(cc1C1NC(=S)NC(C)=C1C(N)=O)CCCC2 (stereo not drawn) | 0 | 0 | 0 | 0
COc1ccccc1NC(=S)N=Nc1c(O)[nH]c2ccc(Br)cc12 | 0 | - | - | -
O=C(Nc1ncc2c(n1)CC(c1ccco1)CC2=O)c1ccccc1 (stereo not drawn) | 0 | - | 70 | 0
CCN(CC)S(=O)(=O)c1ccc(C2=NOC3(C2)N(C)c2ccccc2C3(C)C)cc1 (stereo not drawn) | 0 | 0 | 0 | 0
O=C(Oc1ccc(-c2nnco2)cc1)N1CCCCC1 | 0 | - | 0 | 0
Cc1ccc(N=Cc2c(C)[nH]n(-c3nc4ccccc4[nH]3)c2=O)cc1 | 0 | - | 84.4 | 0
CCC(C)/C(C)=N/NC(=O)c1ccc(COc2ccc(Cl)c(C)c2)cc1 (stereo not drawn) | 0 | 0 | 72 | 0
CCOC(=O)c1c(NC(=O)CSc2nnc(-c3ccccc3)o2)sc(C(C)=O)c1C | 0 | - | 0 | 0
O=c1[nH]c2cc3c(cc2cc1CN(Cc1ccco1)C(=S)NCCCN1CCOCC1)OCCO3 | 0 | 0 | 0 | 0
Cc1cc(Nc2ccccc2)nc(-c2ccccc2O)n1 | 0 | - | 0 | 0
CSc1ccc(OC2CCCCC2NS(=O)(=O)c2ccc(Cl)cc2)cc1 (stereo not drawn) | 0 | - | 73.9 | 0
O=C(COC(=O)c1ccc2c(c1)OCO2)Nc1ncc(Cl)cc1Cl | 0 | 0 | 0 | 0
Cc1ccc([N+](=O)[O-])cc1N=C(c1ccc([N+](=O)[O-])cc1)N1CCOCC1 | 0 | 0 | 0 | 0
CCOc1ccccc1C(=O)N1CCN(c2cccc(Cl)c2)CC1 | 0 | - | 0 | 0
CC(NC(=O)Nc1ccc([N+](=O)[O-])cc1)C(c1ccccc1)N1CCOCC1 (stereo not drawn) | 0 | 0 | 0 | 0
CSCCC(C(=O)Nc1ccc2c(c1)OCO2)N1C(=O)c2ccccc2C1=O (stereo not drawn) | 0 | 0 | 0 | 0
C/C(N)=C(/C#N)C(=O)COC(=O)c1ccc(C)c(S(=O)(=O)N2CCCCC2)c1 | 0 | 0 | 0 | 0
CC(=O)c1nnn(-c2c(F)cccc2F)c1C | 3.1 | - | - | -
CN(C)c1nc(NC(C)(C)C)nc(SCC(=O)Nc2ccccc2)n1 | 0 | 0 | 0 | 0
CC1CCC2C(=O)N(c3ccc(C(=O)Oc4cccc5cccnc45)cc3)C(=O)C2C1 (stereo not drawn) | 0 | - | 0 | 0
O=[N+]([O-])c1ccc(/C=N/Nc2nc(N3CCCCCC3)nc(N3CCCCCC3)n2)o1 | 0 | - | 63 | 0
SMILES | PERK inhibitor | ROMK primary | WT yeast gro inh | Arbovirus anti
O=C(O)c1ccccc1CSc1nnc2c(n1)[nH]c1ccccc12 | 3.1 | - | - | -
CN1CCc2nc(SCc3ccc(Cl)cc3)c(C#N)c(-c3cccs3)c2C1 | 0 | -3.4 | - | -
COC(=O)c1ccc(-n2c(C)ccc2-c2ccccc2)cc1 | 0 | - | 0 | 0
CC(=O)c1ccc(-n2c(C)ccc2-c2ccccc2)cc1 | 0 | 0 | 62 | 0
CC(C)c1ccc(-c2noc(C3CCCN(C(=O)c4ccc(F)cc4F)C3)n2)cc1 (stereo not drawn) | 0 | - | 72.3 | 0
COc1ccc(NC(=O)COC(=O)[C@@H](NC(=O)c2c(F)cccc2F)C(C)C)cc1 | 0 | 0 | 0 | 0
O=C(NC(=S)Nc1ccccc1N1CCCCC1)c1ccccc1 | 0 | 0 | 67 | 0
COc1ccc(CCNC(=O)c2cccnc2)cc1 | 0 | 0 | 0 | 0
Cc1ccccc1OCc1n[nH]c(=S)n1Cc1ccccc1 | 0 | 0 | 73 | 0
CC(=O)c1ccc(N2CCN(C(=O)c3cc(-c4cccnc4)nc4ccc(Br)cc34)CC2)cc1 | 0 | 0 | 0 | 32
CCCn1c2c(c(=N)c3c1CCC3)CCC2 | 0 | 0 | - | -
Cc1ccccc1NC1=C/C(=N\S(=O)(=O)c2cccs2)c2ccccc2C1=O | 0 | 0 | 89 | 0
CCc1ccc2[nH]c(=O)c(C(c3nnnn3CC3CCCO3)N3CCN4CCCC4C3)cc2c1 (stereo not drawn) | 0 | -2.4 | 0 | 0
CN(C)/C=C/C(=O)c1ccc(C(F)(F)F)cc1F | 0 | 0 | 0 | 0
Cc1ccc(N2CCN(C(=O)N3CCCC3)CC2)cc1C | 0 | - | 0 | 0
CCN(CC)C(=S)Nc1ccc(OC(F)F)cc1 | 0 | - | 0 | 0
O=C1CC(c2ccsc2)c2ccc3ccccc3c2N1 (stereo not drawn) | 0 | 0 | 0 | 0
CN(c1ccccc1)C1CCCCC1NS(=O)(=O)c1ccc(Cl)cc1 (stereo not drawn) | 0 | 0 | 65.3 | 0
COc1cccc(NC(=S)N(CCCN2CCCC2)Cc2cccn2Cc2ccc(Cl)cc2)c1 | 0 | 0 | 59 | 0
O=c1cc(C(F)(F)F)[nH]c2c(C(F)(F)F)cccc12 | 0 | 0 | 78 | 0
O=S(=O)(NC1CCCCC1Oc1ccccc1)c1ccc(Cl)cc1 (stereo not drawn) | 0 | 0 | 61.0 | 0
O=C(NCc1ccc2c(c1)OCO2)c1ccc(CSCc2ccc(Cl)cc2)o1 | 0 | 0 | 59 | 0
COC(=O)c1ccc(C#Cc2ccccc2)o1 | 0 | - | - | -
Cc1sc2ncnc(NCC3COc4ccccc4O3)c2c1C (stereo not drawn) | 0 | - | 0 | 0
Oc1ccc(Cl)cc1-c1cc(-c2cccc(Br)c2)n[nH]1 | 0 | 0 | 81.6 | 0
SMILES | PERK inhibitor | ROMK primary | WT yeast gro inh | Arbovirus anti
Cc1cnn(C(=S)NCc2ccc(Cl)cc2)c1 | 0 | 0 | 68 | 0
CSc1ccccc1C(=O)C1CCCN(C(=O)NC(C)C)C1 (stereo not drawn) | 0 | 0 | 0 | 0
S=c1[nH]c(-c2ccc(Cl)cc2)cs1 | 0 | 17 | 65 | 0
Cc1ccc2nc(NC(=O)C3CCN(S(=O)(=O)c4cnc[nH]4)CC3)sc2c1 | 0 | 0 | 0 | 31
O=C(Nc1ccc(N2CCCC2)c(Cl)c1)c1ccco1 | 0 | 0 | 0 | 0
O=C1CC(=O)N(CCc2ccccc2)C(=O)N1CCc1ccccc1 | 0 | 0 | 0 | 0
Cc1ccc(C(=O)/C=C/c2ccccc2[N+](=O)[O-])cc1 | 0 | 0 | 0 | 0
COc1ccccc1-c1c(C)oc2cc(OCC(=O)OCc3ccccc3)ccc2c1=O | 0 | 0 | 0 | 0
C=CCNC(=S)NNC(=O)c1ccc(=O)n(Cc2ccccc2)c1 | 0 | 0 | 0 | 0
c1ccc(N/N=C(\Cc2nc3ccccc3[nH]2)c2ccccc2)cc1 | 0 | - | 72 | 0
CCOc1nc(NC2CCCCC2)nc(NC(C)(C)C)n1 | 0 | 0 | 58 | 0
CCOc1ccc(S(=O)(=O)N2CCN(c3ccccc3OC)CC2)c2cccnc12 | 0 | 0 | 0 | 34.5
CCOC(=O)c1nn(-c2ccccc2F)c(-c2ccccc2)c1C(=O)c1ccccc1 | 0 | - | 0 | 0
CN(C)CCCN(C(=O)CCc1ccccc1)c1nc2ccc(F)cc2s1 | 0 | - | 89 | 0
OCC[C@H]1C[C@H](O)[C@@H](O)[C@@]2(CCCCO2)O1 | 0 | 0 | 0 | 0
COc1ccccc1C1(CCNS(=O)(=O)c2ccc(C)cc2)CCOC(C(C)C)C1 (stereo not drawn) | 0 | - | 59 | 0
